# Compound activity as filed in PubChem.
# The list is not random: actives were taken first. Their share in the collection is about 1.7%.
# GRP78 ERSR act: inducers of ER stress response in human glioma cells | U87-MG GRP78 promoter luciferase reporter, 16 h | 420,000 tested, 0.02% active | Potency, µM, most hits filed as activators; also: series mostly up to about 76 µM; nearly all actives have a fitted effect of over 35% in size
#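 Stably transfected U87-MG glioma cells carrying a GRP78-based luciferase sensor; 16 h compound incubation. Luminescence end-point read 10 min after Bright-Glo addition at room temperature.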
# rTrxR1 inhibitor: blocks rat thioredoxin reductase 1 | O89049 | recombinant rTrxR1, NADPH fluorescence consumption, selenite substrate | Potency, µM (doses to about 114 µM), hits mostly inhibitors | 390,000 tested, 1% active | AID 588453; also: nearly all actives have a fitted effect of over 65% in size
#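 Rat TrxR1 (90 nM in the dispensed reagent) was pre-reduced with 400 uM NADPH for 5 min at room temperature, then incubated with compound for 15 min. After 400 uM selenite was added, NADPH fluorescence (Ex 340/Em 450 nm) was followed for 8 min.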
# Anesthetic bind: binds horse apoferritin like a general anesthetic | apoferritin/1-aminoanthracene competitive binding, fluorescence | P02791 | 350,000 tested, 0.074% active | Potency, µM (series often up to 77.5 µM), usual class: inhibitors; also: nearly all actives have a fitted effect of over 20% in size
#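 Probe: 1-aminoanthracene (50% saturated, PBS). Protein: horse-spleen apoferritin, 10 uM. Incubation: 10 min, room temperature. Detection: 380 nm excitation, 535 nm emission. Analysis: normalized response, four-parameter Hill.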
# IDH1 R132H inh: blocks human mutant IDH1 R132H enzyme; 390,000 tested, 0.093% active; Potency, µM (doses to about 76.6 µM), actives largely listed as inhibitors; O75874; IDH1-R132H enzyme, NADPH consumption, diaphorase/resazurin fluorescence; also: nearly all actives have a fitted effect of over 65% in size
# Target sequence (O75874 whole entry R132H, stated change not applied): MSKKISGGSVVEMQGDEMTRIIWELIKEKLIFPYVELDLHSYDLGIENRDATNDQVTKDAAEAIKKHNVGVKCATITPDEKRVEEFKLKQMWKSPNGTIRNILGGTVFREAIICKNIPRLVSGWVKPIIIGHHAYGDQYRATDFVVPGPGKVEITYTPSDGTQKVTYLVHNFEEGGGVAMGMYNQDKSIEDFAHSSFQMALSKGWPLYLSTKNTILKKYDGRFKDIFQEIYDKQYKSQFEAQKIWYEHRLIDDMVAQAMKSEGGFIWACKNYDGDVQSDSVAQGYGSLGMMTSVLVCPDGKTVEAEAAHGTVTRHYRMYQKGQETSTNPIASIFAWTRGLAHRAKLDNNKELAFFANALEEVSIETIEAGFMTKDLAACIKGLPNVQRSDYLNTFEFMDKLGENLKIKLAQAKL
#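 IDH1-R132H (0.5 ug/mL) preincubated 30 min with compound, then NADPH (0.016 mM) and alpha-KG (2 mM) added; 80 min at RT, pH 7.5. Remaining NADPH coupled via diaphorase/resazurin to fluorescence (540/590 nm); concentration-response curves normalized to no-enzyme control.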
# ALOX12 inh: inhibitors of human 12S-lipoxygenase ALOX12. 580,000 tested, 1.1% active. P18054. purified 12hLO, xylenol orange hydroperoxide absorbance. AID 1671190. Potency, µM (doses to about 108 µM), actives largely listed as inhibitors
#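 Purified human 12hLO (150 nM final) in 25 mM Hepes, 0.01% Triton X-100, pH 7.0 was preincubated 15 min at room temperature with compound. Then 40 uM arachidonic acid was added, 30 min. Hydroperoxide was read by Fe-XO absorbance ratio 573/405 nm.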
# TrxR1 substrate: is turned over as a substrate by rat TrxR1; 390,000 tested, 0.01% active; AID 588456; purified TrxR1 substrate turnover, NADPH consumption readout; Potency, µM (top dose mostly 114 µM); O89049; also: nearly all actives have a fitted effect of over 50% in size
#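 Rat TrxR1, dispensed at 90 nM, was prereduced with 400 uM NADPH (final) for 5 min at ~22 deg C, then incubated with compound 15 min before 400 uM selenite. A first-read NADPH fluorescence drop versus no-compound background flagged substrates.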
# Hits are given with their value; - = inactive; ? = inconclusive; . = no result given. Calls follow the shape of the dose curve; as a rule, active = well fitted curve in the direction sought with a large enough effect; inconclusive = small, poorly fitted or top-dose-only effect, or another doubt; inactive = no such curve, though single readings can be large; an effect the other way counts as inactive or inconclusive.
SMILES,GRP78 ERSR act,rTrxR1 inhibitor,Anesthetic bind,IDH1 R132H inh,ALOX12 inh,TrxR1 substrate
O=C(COc1ccc2ccc(=O)oc2c1)NCCc1ccccc1,.,.,.,.,-,.
CCCN(C)C(=O)c1csc(N2CCN(c3cccc(Cl)c3)CC2)n1,.,.,.,.,-,.
O=C(NC1CCN(C2CC2)CC1)c1ccccc1C(=O)c1ccc(F)cc1,.,.,.,.,-,.
Cc1nc2ccc(C(=O)OCC(=O)NCC(C)C)cc2nc1C,.,.,.,.,-,.
CCN(CC)c1ccc(/C=N/N2CC(=O)NC2=S)cc1,-,-,.,-,3.55µM,-
COc1cccc(CNC(=O)C(C)Oc2cccc(C)c2)c1 (centres undefined),.,.,.,.,-,.
Cc1ccc2nc(CO[C@H]3CN(Cc4nccn4C)C[C@H]3F)[nH]c2c1,.,.,.,.,-,.
CC(C)(Cc1ccc(O)cc1)NC(=O)CC(=O)N/N=C/c1ccc([N+](=O)[O-])cc1,-,-,?,-,-,-
O=C(CCN1CCCCC1)c1cccc(Cl)c1,-,0.35µM,.,-,-,-
Cc1ncsc1CN1C[C@@H](NC(=O)c2cccnc2)C[C@H]1CO,.,.,.,.,14.1µM,.
COc1ccc2c(c1OC)C(=O)N1c3ccccc3C(=O)N(Cc3ccco3)C21 (centres undefined),-,40µM,.,.,.,-
CN(C)c1cccc(C(=O)N2CCC3(CC2)NC(=O)N(c2cccc(F)c2)N3)c1,.,.,.,.,2.2µM,.
CC(=O)c1cccc(-c2cnc3c(NC=O)cc(-c4ccc(F)cc4)cn23)c1,-,.,.,.,-,.
COC(C(=O)N1CCC2(CC1)Nc1ccccc1NC2=O)c1ccccc1 (centres undefined),.,.,.,.,-,.
CCOC1CCCc2oc(-c3ccc(OC)cc3)c(C(=O)NCCCCO)c21 (centres undefined),.,.,.,.,13µM,.
O=C(N[C@@H]1CN(Cc2cc(F)cc(F)c2)C[C@H]1CO)c1ccccc1,.,.,.,.,-,.
CCCC(=O)OCCNc1cc(Sc2nccn2C)c2nonc2c1[N+](=O)[O-],-,0.562µM,-,-,?,-
O=c1c(O)c(-c2ccc(O)cc2O)oc2cc(O)cc(O)c12,-,7.1µM,-,.,?,-
CC(C)(C)c1ccc(-c2cc(C[C@H]3CNCC[C@H]3CC(=O)NCc3cccs3)no2)cc1,.,.,.,.,40µM,.
CCOC(=O)C1CCN(C(c2ccc(OCC)cc2)c2c(O)cc(C)n(CCOC)c2=O)CC1 (centres undefined),-,25µM,-,-,-,-
Cc1noc(C)c1-c1nccc(-n2ccnc2)n1,-,.,-,.,45µM,.
O=C(CN1CCN(c2ccccc2)CC1)Nc1cccc2ncccc12,.,.,.,.,-,.
COc1cccc(-c2cncnc2Nc2ccccc2)c1,-,.,.,.,40µM,.
Cc1cc(NC(=O)c2ccco2)cc(-c2nc3cc(C(C)C)ccc3o2)c1O,.,.,.,.,-,.
COc1ccc(CN2CCN(Cc3c[nH]c4ccccc34)CC2)cc1OC,-,.,.,-,1.1µM,.
SMILES,GRP78 ERSR act,rTrxR1 inhibitor,Anesthetic bind,IDH1 R132H inh,ALOX12 inh,TrxR1 substrate
COc1cc(CNc2ccc3c(c2)CCC3)cc(OC)c1O,-,0.4µM,-,-,1.1µM,-
Cc1noc(C)c1-c1nccc(NCCN2CCOCC2)n1,-,.,.,.,32µM,.
O=S(=O)(c1ccccc1)c1nc(-c2ccccc2)oc1N1CCCC1,-,-,-,-,-,-
COc1ccccc1/C=C/C=N/n1c(-c2cc(-c3ccccc3)n[nH]2)n[nH]c1=S,-,-,-,-,10µM,-
COc1ccc(C(=O)Oc2ccc3c(-c4ccc(OC)cc4)cc(=O)oc3c2)cc1,.,.,.,.,-,.
CCOC(=O)C1C(=O)C=C(c2ccco2)CC1c1ccccc1 (centres undefined),.,.,.,.,11µM,.
C[C@@H](NC(=O)c1ccccn1)c1c(-c2ccc(F)cc2)noc1C(=O)O,.,.,.,.,-,.
Cc1cccc(OCCCC(=O)Nc2ccc(S(N)(=O)=O)cc2)c1,-,-,-,-,-,-
Cc1ccc(-n2ncc3c(NCCc4ccc(S(N)(=O)=O)cc4)ncnc32)cc1,-,-,-,-,-,-
